Each structure is given as a SMILES string. In all, about 16,000 compounds went through this assay and about 5,800 (36%) were called active. About 23% were inconclusive and are not listed. This is one part of the list. Values without a mark were called inactive. The call rests on the fitted dose curve; in most records, active means well fitted curve in the direction sought with a large enough effect; inconclusive means small, poorly fitted or top-dose-only effect, or effect the other way; inactive means no such curve, though single readings can be large or run the other way.
On the % scale 0 is the no-effect control and ±100 the full control effect.

The target of this test is Cytochrome P450 2C19 (Homo sapiens) (UniProt P33261). Kind of test: Cytochrome panel assay with activity outcomes. As to conditions: recombinant CYP, pro-luciferin dealkylation, luminescence, p450-cyp2c19; series mostly up to 57.1 µM; activity, negative = inhibition: at the top concentration.
Cytochrome P450 2C19 (Homo sapiens), sequence (P33261 whole entry, looked up): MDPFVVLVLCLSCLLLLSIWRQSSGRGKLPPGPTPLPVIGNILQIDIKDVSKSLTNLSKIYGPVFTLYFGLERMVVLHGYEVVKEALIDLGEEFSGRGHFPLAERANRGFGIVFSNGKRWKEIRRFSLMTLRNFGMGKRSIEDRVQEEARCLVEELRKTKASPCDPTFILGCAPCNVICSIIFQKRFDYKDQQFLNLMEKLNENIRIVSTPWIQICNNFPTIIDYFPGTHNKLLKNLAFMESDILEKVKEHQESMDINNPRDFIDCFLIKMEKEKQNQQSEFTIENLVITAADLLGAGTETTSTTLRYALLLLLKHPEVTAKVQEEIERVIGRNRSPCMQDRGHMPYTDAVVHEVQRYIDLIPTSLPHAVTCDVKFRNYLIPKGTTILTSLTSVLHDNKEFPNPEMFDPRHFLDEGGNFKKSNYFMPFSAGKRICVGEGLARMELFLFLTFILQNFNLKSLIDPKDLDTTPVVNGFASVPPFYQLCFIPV
As to `CCNc1ncc2nc(C)c(=O)n(CCC#N)c2n1`, the “activity, negative = inhibition” value was -8.35%. `FC(F)(F)c1nnc2c(Sc3ccccc3)nc3ccc(Cl)cc3n12`: the AC50 – broadly, the midpoint of the concentration-response curve, whichever way the signal moves – was 1410 nM (active). Regarding `COCCCNC(=O)C1CCN(S(=O)(=O)N(CC(C)C)CC(C)C)CC1`, the “activity, negative = inhibition” value is -29.5%. Regarding `CCCCC/C=C\C[C@H](O)/C=C\c1cccc(C[C@H](O)CCCCO)n1`, the “activity, negative = inhibition” value was -29.6%.

As to `CCS(=O)(=O)N1CCC(C(=O)NCCCN2CCCC2)CC1`, the “activity, negative = inhibition” value is -1.56%. Turning to `COc1ccc(C)cc1NC(=O)c1cc2cc3ccc(C)cc3nc2o1`, the “activity, negative = inhibition” value was -5.08%. On to `CCN1C/C(=C\c2cccc(C)c2)c2nc3ccccc3c(C(=O)O)c2C1`, for which the “activity, negative = inhibition” value is -22.5%. Same read-out and setting: next, `CO[C@H]1COC(=O)[C@@H](Cc2ccccc2)NC(=O)[C@@H](C)COC(=O)CCC[C@@H]1C`: -15.4% [at 11.4 µM]. As for `C/C(=C\C1CCCCC1)C(NC(=O)c1ccc(C(F)(F)F)cc1)c1ccc(-c2ccccc2)cc1` (stereo not given), the “activity, negative = inhibition” value is 1.59%. For the compound `CC(C)NC(=O)c1ccc(-c2cccc(C(F)(F)F)c2)o1`, the AC50 is 7080 nM (active).

On to `CCOC(=O)Cc1c(C)nc2c(C#N)c[nH]n2c1=O`, for which the “activity, negative = inhibition” value is -24.9%. Consider `C[C@H]1CN(CCO)CCN1c1ccccc1`, for which the activity, negative = inhibition is 34.1% [at 11.4 µM]. As for `Nc1nc(Nc2ccccc2)nc2c1ncn2[C@@H]1O[C@@H](CO)[C@H](O)[C@H]1O`, the AC50 was 631 nM (active). Consider `COc1ccc(/C=C/C(=O)Oc2cccc(/C=N/NC(=O)COc3c(C)cccc3C)c2)cc1`, for which the “activity, negative = inhibition” value is -25%.

Take `CC(C)(C)NC(=O)CSC(=Nc1ccc(F)cc1)NC#N`: the AC50 is 2820 nM (active).

For `Cc1ccc2cc3cc(C(=O)N4CCCCC4C)oc3nc2c1` (stereo not given), the AC50 was 14100 nM (active). For the compound `COCC(=O)N1CCC2(CC1)CCN(c1ccccn1)CC2`, the “activity, negative = inhibition” value is -28.4%.

As to `COc1cc2c(cc1OC)CN(C(=S)Nc1ccccc1)CC2`, the AC50 was 2510 nM (active). On to `C=CCNC(=O)c1csc(-c2ccccc2)n1`, for which the AC50 was 10000 nM (active). For `COc1ccc(-c2nc(C(=O)N3CCN(C)CC3)sc2-c2ccc(OC)cc2)cc1`, the “activity, negative = inhibition” value is -28.6%. As to `Cc1ccc2cc(C(=O)O)c(C)nc2c1`, the “activity, negative = inhibition” value was 16.7%. As to `Cc1nc2c(C#N)c(C)[nH]n2c(=O)c1Cc1ccccc1`, the “activity, negative = inhibition” value is -16.2%. On to `CC(=O)Nc1ccc(S(=O)(=O)NCC2CCC(C(=O)NCCC(C)C)CC2)cc1` (stereo not given), for which the AC50 was 31600 nM (active). Consider `O=C(/C=C/c1ccco1)Nc1ccc(Oc2ccccc2)cc1`, for which the half-maximal activity concentration (AC50) is 5010 nM (active). Same read-out and setting: next, `O=C(c1ccccc1)c1nc2ccccc2n(CCCn2c(=O)c(C(=O)c3ccccc3)nc3ccccc32)c1=O`: 1000 nM (active); `CCCCCn1c(=O)c(C(=O)c2ccccc2)nc2ccccc21`: 2000 nM (active). Consider `Cc1ccc(C2CC(C(F)(F)F)n3nc(C(=O)NCCN4CCOCC4)cc3N2)cc1` (stereo not given), for which the “activity, negative = inhibition” value was -29.1%. In the case of `CC[C@H]1CN(C)[C@H]2Cc3c([nH]c4ccccc34)C(=O)C[C@H]1[C@H]2C(=O)OC`, the activity, negative = inhibition was 22.2% [at 11.4 µM]. As for `C=CCn1c(Cc2ccc(OC)cc2)nnc1SCC(=O)c1cccc([N+](=O)[O-])c1`, the AC50 is 14100 nM (active). Consider `CCOc1ccc(Cc2nc(C)c(CC(=O)N3CCOCC3)c(=O)[nH]2)cc1`, for which the “activity, negative = inhibition” value was -0.806%.

As to `COc1ccc(C(=O)N2CCC3(CCCN(CC(C)C)C3)CC2)cc1`, the “activity, negative = inhibition” value is 1.45%.

In the case of `CCOc1cc(C)ccc1OCc1nnc(SCC(=O)c2cccc([N+](=O)[O-])c2)n1C`, the AC50 is 14100 nM (active). As to `COc1ccc2cc3cc(C(=O)NCc4ccc5c(c4)OCO5)oc3nc2c1`, the AC50 was 10000 nM (active). Same read-out and setting: the result for `COc1ccc2cc3cc(C(=O)NCCN4CCN(c5ccccc5F)CC4)oc3nc2c1` reads 28200 nM (active); that for `COc1ccc2cc3cc(C(=O)Nc4ccc5c(c4)OCO5)oc3nc2c1`, 7080 nM (active).

Regarding `COc1ccc2cc3cc(C(=O)NCCCN4CCOCC4)oc3nc2c1`, the “activity, negative = inhibition” value is -3.66%. Same read-out and setting: next, `COc1ccc2cc3cc(C(=O)NCc4ccccn4)oc3nc2c1`: 9.71%; `CCN1CCN(CCCNC(=O)c2cc3cc4ccc(OC)cc4nc3o2)CC1`: -17.8%. Same read-out and setting: the result for `N[C@@H](Cc1ccccc1)C(=O)O` reads 8.56% [at 11.4 µM]; that for `COCC(=O)N1CCC[C@@]2(CCN(c3ncccn3)C2)C1`, -9.51%. In the case of `COc1cccc(CNCc2ccc(SC)cc2)c1OC`, the AC50 was 251 nM (active). Regarding `CSc1nc2nc3c(c(=O)n2[nH]1)CN(Cc1ccccc1)CC3`, the “activity, negative = inhibition” value is -6.28%. For the compound `Cc1ccccc1-c1cc(NCCN2CCOCC2)ncn1`, the “activity, negative = inhibition” value is -8.59%. In the case of `Cc1cc(C)c(Cn2cnc(-c3ccc([N+](=O)[O-])cc3)c2)c(C)c1`, the AC50 was 3160 nM (active).

For the compound `CCCC1c2c(ccc3ccccc23)Oc2ccc3ccccc3c21`, the concentration at half-maximal activity (AC50) is 631 nM (active). Regarding `CCOC(=O)c1c(NC(=S)NC(=O)c2cnn(CC)c2)sc2c1CCC(C)C2` (stereo not given), the “activity, negative = inhibition” value was -22%.

In the case of `COCOc1ccc(Br)cc1C(=O)[C@H]1O[C@H]1c1cccc(OC)c1`, the AC50 is 63.1 nM (active). Take `CC(C)(C)C(=O)NC(=C(Cl)Cl)P(=O)(O)O`: the “activity, negative = inhibition” value is -39.2%. `C=C(C)C1CC=C(C)/C(=N/NC(=O)c2ccc(NC(=O)c3cccc(C)c3)cc2)C1` (stereo not given): the AC50 was 1410 nM (active).

For `O=S1(=O)C=C(SCc2cccc(Cl)c2)Nc2ccccc21`, the AC50 was 891 nM (active).
